Source: the supplement of paper PMC10338343
± gives the standard deviation.

tested on: MILI (PIWIL2) piRISC loaded with piRNA #1 (26 nt); test: pre-steady-state target cleavage rate (min^-1); guide: piRNA #1 5'p-UGAGGUAGUAGGUUGUAUAGUAUCCA; MIWI and MILI are mouse PIWI proteins and EfPiwi is from a freshwater sponge; tags in brackets are library labels; higher = faster piRNA-guided slicing of the target; conditions: auxiliary factor: 500 nM mouse GTSF1
Method in brief: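 A transcribed, DNA-blocked target RNA library […] was incubated at 33 °C for 0–8 or 0–960 min with 1 nM active affinity-purified piRISC carrying one synthetic guide, in HEPES–potassium acetate buffer with or without 500 nM GTSF1 partner protein. Uncleaved targets were then sequenced and normalised to depth and to weakly complementary targets. Data from three trials were pooled, with k3 capped at 0.0001 min^-1, and a burst-and-steady-state fit yielded the pre-steady-state cleavage rate.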
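Note: 1 nM active piRISC with 0.1 nM target library at 33 °C single turnover.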

Row | Sequence | pre-steady-state target cleavage rate
1 | GGAGACCUUACUAAUCAACCUACUACCUCA | 0.11 ± 0.016
2 | GGAGACCUAUGAUAACAACCUAUCUACCUCA | 0.00737 ± 0.0021
3 | GGAGACCUAUGAUAAUCAACCUACUACCUCA | 0.00294 ± 0.0029
4 | GGAGACCUAUGAUAUGUUCCUACGUACCUCA | < 0.0001
5 | GGAGACCUUAGUAUACAACCUAGUACCUCA | 0.0225 ± 0.0077
6 | GGAGACGAUACUUACAACCUACUACCUCA | 0.114 ± 0.01
7 | GGAGACCUUACUUAACAACCUACUACCUCA | 0.101 ± 0.016
8 | GGAGACCAUACUAUACAUCCUUCUACCUCA | 0.042 ± 0.0097
9 | GGAGACCUAUGAUUACAACGUACUUCCUCA | 0.00374 ± 0.0031
10 | GGAGACCUAUCUAUACAACCUUCUACGUCA | 0.00428 ± 0.003
11 | GGAGACCUAUCUUUACAACCUACUAGCUCA | 0.0374 ± 0.0091
12 | GGAGACCUAUGAUAUCAACCUACAACGUCA | < 0.0001
13 | GGAGACCUAUGAAUACAACCAUCUACCUCA | 0.00333 ± 0.0021
14 | GGAGACCUUACUAUAGAACCUACUAGCUCA | 0.00445 ± 0.0038
15 | GGAGACCUAUGAAUACAACGUACUACCUCA | 0.00541 ± 0.0019
16 | GGAGUGGAUUCUAUACAACCUACUAGCUCA | 0.0603 ± 0.012
17 | GGAGACCUAACUAAACUACCUACUACCUCA | 0.0594 ± 0.017
18 | GGAGACCUAAGUAUACAACGUACUACCUCA | 0.0111 ± 0.0021
19 | GGAGACCUAUGUAUACAACCUACUAGCACA | 0.00507 ± 0.0028
20 | GGAGACCUUACUUUACAACCUACAACCUCA | 0.0873 ± 0.013
21 | GGAGACCUUACUAUACAACCUACCACCUCA | 0.118 ± 0.015
22 | GGAGACCUUACUAAACAACCAACUACCUCA | 0.00386 ± 0.0036
23 | GGAGACCUAUGUAUACUACGUACUACCUCA | 0.00798 ± 0.0023
24 | GGAGACCUUACUUUACAACCAACUACCUCA | 0.00491 ± 0.0033
